PubChem BioAssay (EPA / NIEHS)
Inconclusive results are not listed. More than one record can exist for a structure, and the calls need not agree. The source made the active and inactive calls. The calls were made as follows: active = hit-call score of the fitted dose curve at least 0.9, where 1 is the maximum; inconclusive = response in the unintended direction; inactive = score below 0.9.

The compounds below were run against human CYP1A1, CYP1A1 (gene 1543) (UniProt P04798) (assay: NVS_ADME_hCYP1A1: NovaScreen (NVS) CYP450-related Enzyme Activity (ADME) Assay for human CYP1A1 (AID 2283100)).
Chain of human CYP1A1, CYP1A1 (gene 1543) (P04798 whole entry, looked up): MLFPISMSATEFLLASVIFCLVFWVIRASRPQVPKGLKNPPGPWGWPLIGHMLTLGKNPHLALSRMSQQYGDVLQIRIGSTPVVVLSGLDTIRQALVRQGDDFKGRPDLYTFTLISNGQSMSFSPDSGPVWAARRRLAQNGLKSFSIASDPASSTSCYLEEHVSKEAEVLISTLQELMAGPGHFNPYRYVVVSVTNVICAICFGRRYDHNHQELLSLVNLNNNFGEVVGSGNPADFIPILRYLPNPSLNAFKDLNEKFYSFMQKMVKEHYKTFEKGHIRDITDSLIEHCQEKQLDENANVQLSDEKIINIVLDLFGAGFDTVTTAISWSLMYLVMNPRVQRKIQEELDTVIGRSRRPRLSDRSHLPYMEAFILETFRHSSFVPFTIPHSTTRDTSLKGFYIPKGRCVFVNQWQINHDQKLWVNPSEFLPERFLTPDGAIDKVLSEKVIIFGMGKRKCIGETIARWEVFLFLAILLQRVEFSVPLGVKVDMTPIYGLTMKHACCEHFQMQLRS
Protocol: NVS_ADME_hCYP1A1 is a biochemical, single-readout assay that uses extracted gene-proteins in a cell-free assay. Measurements were taken 1 hour after chemical dosing in a 96-well plate.NVS_ADME_hCYP1A1 is one of one assay component(s) measured or calculated from the NVS_ADME_hCYP1A1 assay. It is designed to make measurements of enzyme activity, a form of enzyme reporter, as detected with fluorescence intensity signals by Fluorescence technology.Data from the assay component NVS_ADME_hCYP1A1 was analyzed into 1 assay endpoint. This assay endpoint, NVS_ADME_hCYP1A1, was analyzed in the positive analysis fitting direction relative to Acetonitrile as the negative control and baseline of activity. Using a type of enzyme reporter, loss-of-signal activity can be used to understand changes in the enzymatic activity as they relate to the gene CYP1A1. Furthermore, this assay endpoint can be referred to as a primary readout, because this assay has produced multiple assay endpoints where this one serves a enzymatic activity function. To generalize the intended target to other relatable targets, this assay endpoint is annotated to the cyp intended target family, where the subfamily is xenobiotic metabolism.
Binding assays used specific radioligands (tritiated, iodinated) with non-radioactive competitive displacement ligands in agonist or antagonist protocols (as indicated) and various reference compounds and inhibitors to titrate specific binding to receptors and transporters. Most enzyme assays (CYPs, kinases, phosphatases, proteases, HDACs) used recombinant protein and specific substrates (fluorescence mostly, some colorimetric and radioactive) and inhibitors, followed by a biochemical separation of substrate and product. All assays for the biochemical HTS were initially run in duplicate at a single concentration (10 uM for CYP450 assays and 25 uM for all others). Assay-chemical combinations meeting a pre-defined threshold (e.g., 30% inhibition and other criteria defined below) were then run in singleton concentration-response format with maximum concentration of 20 uM for CYPs and 50 uM for all others. Each assay was run with positive and negative controls, and concurrent controls on every plate. The follow-up (secondary) screen tested active chemical-pairs in concentration series, as well as a few additional assays not tested in the primary screen, some selected negative inactives, and several cases re-run in the concentration series for confirmatory purposes.

| Compound | AC50 | outcome |
| --- | --- | --- |
| CC(C)(c1ccc(O)cc1)c1ccc(O)cc1 | 5.22 µM (active) | inactive |
| C#CCOC(=O)[C@@H](C)Oc1ccc(Oc2ncc(Cl)cc2F)cc1 | 2.24 µM (active) | – |
| C=CCOC(Cn1ccnc1)c1ccc(Cl)cc1Cl (stereo unspecified) | 1.55 µM (active) | – |
| S=C(S)NCCNC(=S)S.[Mn+2].[S-]C([S-])=NCCN=C([S-])[S-].[Zn+2] | – | inactive |
| CC(C)CCCCCCc1ccc(O)cc1 | 10.7 µM (active) | – |
| Oc1ccc(C(c2ccc(O)cc2)C(Cl)(Cl)Cl)cc1 | 10 µM (active) | – |
| COC(=O)CSc1cc(N=c2sc(=O)n3n2CCCC3)c(F)cc1Cl | – | inactive |
| COC(=O)c1ccccc1C(=O)O | – | inactive |
| CCCCOCCOCCOCc1cc2c(cc1CCC)OCO2 | 5.97 µM (active) | – |
| c1ccc2[nH]c(-c3cscn3)nc2c1 | 4.65 µM (active) | – |
